Results: PubChem BioAssay

Assay: inhibitors of Sendai virus-induced IRF3 signaling, primary screen, TLR/RLR signaling modifier project, cell-based, Sendai virus stimulus, luciferase, 10K MLSCN set (AID 602276);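 also: firefly luciferase from ISG56 promoter only with Renilla not read in this screen; 0% = Sendai virus plus DMSO and 100% = medium plus DMSO without virus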
Conditions: HEK293 RL24 IRF3 luciferase reporter, at 10 µM, hits give high values;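 active = inhibition at or above 50% at 10 µM; inactive = inhibition below 50%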

inhibition, inactive:
O=C(NC1CCCc2ccccc21)C1CCN(c2nnc(-n3cccc3)s2)CC1 (stereo not given) 7.01%, c1ccc(Oc2ccc(-n3cnnn3)cc2)cc1 -11.3%, COc1ccc(C)cc1NC(=O)CN(Cc1nnc(-c2ccc(Cl)cc2)o1)C1CCCC1 -26.9%, O=C(NCCN1C(=O)C2C3C=CC(C3)C2C1=O)N1CCCCC1 (stereo not given) -6.07%, CCOc1ccc(N2CC(C(=O)Nc3cccc(C)c3C)CC2=O)cc1 (stereo not given) 8.36%, CCOC(=O)c1c(C)[nH]c(C(=O)Cn2c(=O)oc3ccccc32)c1C -8.59%, COc1cccc(-n2ccnc2SCC(=O)N2CCc3ccccc32)c1 -3.01%, Cc1[nH]c2ccccc2c1Cc1nnc(SCC(=O)NCc2ccco2)o1 -11.7%, CCN(CC)CCCNC(=O)c1cn(C)c2ccc(S(=O)(=O)N(C)C)cc2c1=O 7.25%, CC(=O)NCC(=O)N(Cc1ccco1)C1(C(=O)NC2CCCCC2)CCCCC1 9.16%, COc1ccc(NC(=O)C2CCCN(S(=O)(=O)c3cccc4cccnc34)C2)cc1OC (stereo not given) 14.2%, O=c1[nH]c(CN2CCN(Cc3ccccc3)CC2)nc2sc3c(c12)CCC3 3.63%, O=C(CC1CCS(=O)(=O)C1)Nc1ccc[nH]c1=O (stereo not given) 16.2%, CCOC(=O)N1CCN(C(=O)CSc2nnc(COc3ccccc3)o2)CC1 -13.9%, CC(C)OC(=O)CSc1nnc(-c2ccc(C(C)(C)C)cc2)n1N 1.32%
